Here are results for 79 compounds from PubChem BioAssay AID1259313 (Sanford-Burnham Center for Chemical Genomics, 2017).

Screen size: about 340,000 compounds; about 8,500 (2.5%) were called active. The entries come from a sample that favours actives as a whole. A number with no mark means an inactive call.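 Rule for the calls: active = melting temperature shift of at least 10% of the positive control shift, at one fixed dose; inactive = the rest.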

In the test the test system is Glutamate receptor ionotropic, NMDA 3A (GRIN3A) ligand-binding domain. Briefly: NR3A LBD thermal stabilization by compounds – biophysical, differential scanning fluorimetry, uHTS, primary screen (AID 1259313). The conditions noted are these: at 25 µM, active compounds read high, 0% = protein alone, 100% = glycine-bound protein. A general note: In DSF a fluorescence change marks the thermal transition of the protein.
In the case of `Cc1nn(C)cc1/C=C1\CCC/C(=C\c2cn(C)nc2C)C1=O`, the Tm shift relative to glycine control is -1.19%.
To `CS(=O)(=O)Nc1cccc(-c2cn3ccccc3n2)c1` belongs -0.95%; to `Cn1nnnc1SCC(=O)N1CCN(C(c2ccccc2)c2ccccc2)CC1`, 11% (active); to `O=C(Nc1ccc(Cl)cc1)/C(=C1\CCCN1)[N+](=O)[O-]`, -1.33%.
To `COc1ccccc1N(CC(=O)N1CCCCC1)S(=O)(=O)c1ccccc1` belongs 0.84%; to `CN(CC#CCC(c1ccccc1)c1ccccc1)C(C)(C)C`, -1.63%.
To `CC(NC(=O)C(=O)N/N=C/c1ccc(Cl)cc1)c1ccccc1` (centres undefined) belongs -8.19%.
For `COc1ccc(/C=C/CN2CCCC(C(=O)c3cc(F)ccc3F)C2)cc1` (centres undefined), the Tm shift relative to glycine control was -1.5%.
To `O=C(NCCCN1CCOCC1)c1cn(-c2ccccc2)nc1-c1ccc(F)cc1` belongs -0.58%.
To `S=C(NCCCc1ccccc1)Nc1ccc(Br)cc1` belongs 10.2% (active); to `CCOC(=O)CN(C(=O)COc1nc(C)cc(C)c1C#N)c1ccc(Cl)cc1`, 0.21%.
Under `CCOC(=O)c1cc2cc(C)ccc2[nH]1` stands 0.1%; under `CC(C)Sc1nnc([C@H](Cc2ccccc2)NC(=O)OC(C)(C)C)o1`, 32.2% (active).
For `CCc1cccc(NC(=O)CCNS(=O)(=O)c2cccc3nonc23)c1`, the Tm shift relative to glycine control is -1.5%.
To `O=C(Nc1cc(S(=O)(=O)Nc2ccc(Cl)cc2)ccc1O)c1ccc(F)cc1F` belongs 37.7% (active); to `CCOC(=O)CNC(=O)CSc1nnc(COc2ccc(Cl)cc2)n1CC`, -0.34%; to `O=C(Nc1ccc(Br)cc1)c1cccc(NC(=O)C2C3CC4OC(=O)C2C4C3)c1` (centres undefined), -8.89%.
For `COc1ccc(N(CC(=O)Nc2ccc(C)cc2C)S(=O)(=O)c2ccccc2[N+](=O)[O-])c(OC)c1`, the Tm shift relative to glycine control is -2.12%.
With `O=C(COC(=O)c1ccncc1)Nc1ccc2c(c1)OCO2`, the Tm shift relative to glycine control was -0.26%.
To `CCC1(CC)NC(=O)N(Cc2nc3ccccc3s2)C1=O` belongs -0.61%; to `CCOC(=O)N1CCN(C(=O)COc2ccc3oc4c(c3c2)CCCC4)CC1`, 1.71%; to `NC(=O)c1ccc(NC(=O)COC(=O)c2c3c(nc4ccccc24)/C(=C\c2ccc4c(c2)OCO4)CCC3)cc1`, 31.8% (active).
Under `COc1cc(OC)c(C(=O)NNC(=O)c2ccccc2-n2cccc2)cc1OC` stands -0.41%.
Under `CC(C)c1cc(C(=O)N/N=C/C(Br)=C/c2ccccc2)n[nH]1` stands 6.56%; under `CC(C)(C)C(=O)Nc1ccc(C(=O)N/N=C/c2ccccc2OC(=O)c2ccc(Cl)cc2Cl)cc1`, 2.16%; under `COc1ccc(S(=O)(=O)Nc2ccc(O)c(Sc3nc4ccccc4s3)c2)cc1`, 11.6% (active).
Take `O=S(=O)(Nc1ccccc1Br)c1cccs1`: the Tm shift relative to glycine control is 0.85%.
Under `Nc1cc(=O)nc(SCc2ccccc2)n1Cc1ccco1` stands 10.8% (active); under `COc1ccc(S(=O)(=O)N2CCN(C(=O)N(C)C)C2C)cc1` (centres undefined), -2.39%.
Under `CC(C)C(=O)NCc1cc(-c2ccc(Cl)cc2)no1` stands 0.32%; under `CN(C)CCCn1c(N)c(C#N)c2nc(C#N)c(C#N)nc21`, -3.53%.
Under `Cc1cc(C)cc(NC(=O)C(c2ccccc2)N2CCN(CC(=O)N3CCCC3)CC2)c1` (centres undefined) stands -1.19%; under `CCOc1ccc(NC(=O)CN(C)C(=O)COc2cccc(CC)c2)cc1OCC`, 3.14%.
Take `CC(=O)c1c(Nc2ccccc2)sc(C(=O)c2ccccc2)c1C`: the Tm shift relative to glycine control is 13.4% (active).
To `O=C(O)CC1(CC(=O)Nc2cccc(C(F)(F)F)c2)CCCC1` belongs -1.43%; to `COc1cc(/C=N/NC(=O)CCc2n[nH]c(=O)[nH]c2=O)ccc1O`, 0.39%; to `CCCOP(=O)(c1ccc(N(C)C)cc1)C(O)c1cc(OC)c(OC)c(OC)c1` (centres undefined), 3.76%.
To `COc1cccc(-n2c(SCC(=O)c3c[nH]c4ccccc34)nc3ccccc3c2=O)c1` belongs 8.21%; to `Cc1nn(Cc2ccc(Cl)cc2)c(Cl)c1/C=N/NC(=O)CNc1ccccc1F`, 16.1% (active).
Under `C=CCN1C(=O)C(O)(CC(=O)c2ccccn2)c2ccccc21` (centres undefined) stands -0.48%; under `COC(=O)C1=C(Nc2ccc(C)cc2)C=C(C)C(C(=O)OC)C1c1ccc(F)cc1` (centres undefined), 2.17%.
Take `COc1cccc(/C=N/Nc2ncc(C(F)(F)F)cc2Cl)c1O`: the Tm shift relative to glycine control is 24.2% (active).
To `O=C(c1ccc(OC2CCN(Cc3ccccn3)CC2)cc1)N1CCCCCC1` belongs 0.85%; to `O=C(c1ccc[nH]c1=S)N1CCN(S(=O)(=O)c2ccc(Br)cc2Cl)CC1`, -0.43%; to `CC(C)(C)c1cc2cccnc2n1Cc1ccccc1`, -1.7%.
To `COc1cccc(NC(=O)CN(C)C(=O)Cc2ccc(Cl)cc2Cl)c1` belongs -0.7%.
For `COc1ccc2nc(NC(=O)c3ccc(Br)s3)sc2c1`, the Tm shift relative to glycine control is 31.3% (active).
Under `c1ccc(CCc2ccccn2)cc1` stands 1.84%; under `Cc1ccc(NC(=S)N2CCN(c3ncccn3)CC2)cc1C`, -1.38%.
On to `CCN(c1ccccc1)S(=O)(=O)c1cccc(C(=O)NCc2ccccc2CN2CCOCC2)c1`, for which the Tm shift relative to glycine control was 2.34%.
Turning to `O=C(Nc1ccc(O)cc1)c1ccc(NC(=O)c2ccco2)cc1`, the Tm shift relative to glycine control is 25% (active).
Under `CCCC1(C(=O)OCC)NC(c2ccc(N(C)C)cc2)C2C(=O)N(c3ccc4c(c3)OCCO4)C(=O)C21` (centres undefined) stands 17% (active); under `N#CC1=C(N)Oc2cc(N)ccc2C1c1ccccc1` (centres undefined), -2.17%.
Under `Cc1nc(SCC(=O)c2ccccc2)c([N+](=O)[O-])[nH]1` stands -0.87%; under `O=C(Cc1ccc(S(=O)(=O)N2CCCC2)s1)NC1CCCCCC1`, -3.8%; under `O=C(NCCc1c[nH]c2ccc(Cl)cc12)c1ccc([N+](=O)[O-])cc1`, 17.5% (active).
Under `CCN(CC)c1ccc(C(=O)N/N=C(\C)c2cccc(OC)c2)cc1` stands 2.58%.
For the compound `COC(=O)C1=C(C)N(Cc2ccccc2)C(=NCCCOC(C)C)N[C@H]1c1ccccc1`, the Tm shift relative to glycine control is -2.6%.
`CC(C)CN(C(=O)CN1CCN(S(=O)(=O)c2ccccc2)CC1)c1c(N)n(CC(C)C)c(=O)[nH]c1=O`: the Tm shift relative to glycine control was -2.36%.
Under `CC(=O)c1cc(-c2ccccc2)n(CC(=O)NC2CCCCC2)c1C` stands 0.92%.
As for `Cc1ccn2cc(-c3nonc3C)cc2c1`, the Tm shift relative to glycine control was -33.8%.
Under `O=C(NNC(=O)c1ccc2ccccc2c1)c1ccc(Cl)cc1` stands -1.56%.
In the case of `CCCNC(=O)Nc1ccccc1C(=O)Nc1ccc(OC)cc1`, the Tm shift relative to glycine control was 0%.
To `c1c2c(cc3sc(N4CCCCC4)nc13)OCCO2` belongs 8.4%.
Take `Cc1cc(Nc2cccc(C)c2C)n2ncnc2n1`: the Tm shift relative to glycine control is 1.12%.
On to `CCc1nonc1NC(=O)c1oc2ccc(Cl)cc2c1C`, for which the Tm shift relative to glycine control is -0.44%.
Under `O=C(O)c1cccc(NC(=O)c2cc(-c3cccc(Cl)c3)nc3ccccc23)c1` stands -12.1%; under `O=c1ccn([C@@H]2O[C@H](CNS(=O)(=O)c3cc4ccccc4s3)[C@@H](O)[C@H]2O)c(=O)[nH]1`, -1.03%; under `COc1cc(NC(=O)c2cccs2)ccc1NC(=O)c1ccccc1Cl`, 11.9% (active).
Take `COc1ccc(NS(=O)(=O)c2cc(C(=O)Nc3ccccc3C(=O)O)ccc2C)cc1`: the Tm shift relative to glycine control is 1.75%.
For the compound `O=C(COc1nsnc1N1CCOCC1)Nc1ccccc1Cl`, the Tm shift relative to glycine control is 1.49%.
To `COc1cccc(NC(=O)c2cc(S(=O)(=O)N3CCc4ccccc43)cn2C)c1` belongs 1.72%; to `CN(CC(=O)Nc1c(Cl)cccc1Cl)C(=O)CNC(=O)C1CCCCC1`, 0.17%.
To `Cc1ccc(-c2cc(=O)[nH]c(NCc3ccccc3)n2)cc1` belongs -1.01%; to `COc1cc(OC)cc(-c2cc3ccc(F)cc3cn2)c1`, 1.79%.
To `Cc1ccc(N2C(=O)C(CC(=O)Nc3cccc(F)c3)N(CCc3ccncc3)C2=O)cc1` (centres undefined) belongs 0.4%; to `O=C(/C=C(O)/C=C/c1ccc(O)cc1)/C=C/c1ccc(O)cc1`, 19% (active); to `Cc1c(Cl)cccc1NC(=O)CSc1ccc(-c2cccnc2)nn1`, 0.4%.
For the compound `Cc1ccc(CNC(=O)CCNS(=O)(=O)c2ccc(Br)s2)cc1`, the Tm shift relative to glycine control was 0.52%.
